Measured values published in PubChem BioAssay (Tox21).
“And” between values parts separate entries of the source, which are not always exact repeats. Equal entries are not always repeated. Records with an inconclusive call do not appear. Where a structure was tested more than once in an assay, its records may differ in their call. The source made the active and inactive calls. Unless noted, the call rests on the fitted dose curve; in most records, active means well fitted curve in the direction sought with a large enough effect in the repeat runs; inconclusive means weak or mixed curves; inactive means no such curve, though single readings can be large; an effect the other way counts as inactive or inconclusive.

Legend:
[1] = qHTS assay to test for compound auto fluorescence at 535 nm (green) in HEK293 cells (AID 720680)
[2] = qHTS assay to test for compound auto fluorescence at 535 nm (green) in HEK293 cell free culture (AID 720682)
Summary of the method: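 Measurement is a direct plate read of green fluorescence (485 nm in, 535 nm out) after compound addition to serum-supplemented DMEM lacking cells, with fluorescein used to express intensities.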

[3] = qHTS assay to test for compound auto fluorescence at 590 nm (red) in HEK293 cell free culture (AID 720683)
Summary of the method: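 Tox21 10K library compounds were pinned into cell-free DMEM with 10% FBS and fluorescence was read at excitation 540 nm. Activity is expressed as Rose Bengal sodium equivalency.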

[4] = qHTS assay to test for compound auto fluorescence at 590 nm (red) in HepG2 cell free culture (AID 720684)
Summary of the method: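 Readout: intrinsic compound fluorescence at 590 nm emission after 540 nm excitation, scaled to Rose Bengal sodium. Matrix was cell-free MEM with 10% FBS; DMSO vehicle wells served as control.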

[5] = qHTS assay to test for compound auto fluorescence at 460 nm (blue) in HepG2 cell free culture (AID 720685)
Summary of the method: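 Cell-free plates of MEM plus 10% FBS received 23 nL compound or DMSO vehicle; blue-channel (405/460 nm) intensity scored against triamterene as reference fluorophore.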

[6] = qHTS assay to test for compound auto fluorescence at 535 nm (green) in HepG2 cell free culture (AID 720686)
[7] = qHTS assay to test for compound auto fluorescence at 460 nm (blue) in HepG2 cells (AID 720687)
Summary of the method: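 Cells (2,000/well in MEM with 10% FBS) attached overnight at 37 C, then were exposed to compound or DMSO for 1 hr at 37 C, 5% CO2. Fluorescence read at Ex/Em 405/460 nm, expressed as triamterene-equivalent signal.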

[8] = target: Glucocorticoid receptor (Homo sapiens) (UniProt P04150); assay: qHTS assay to identify small molecule agonists of the glucocorticoid receptor (GR) signaling pathway (AID 720691; active means well fitted activation curve with a large enough effect in the signal ratio in the repeat runs, not every such curve was filed as active; the % refers to the signal ratio); details: GR-bla HeLa, beta-lactamase reporter ratio, 18 h; activation: at 62.4 µM (top of the series)
Summary of the method: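 Compounds in DMSO, alongside positive controls, were added to GR-bla HeLa reporter cells and incubated 18 h at 37 C; GRE-driven beta-lactamase was detected by fluorescence after 2 h with FRET substrate at room temperature.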

[9] = target: Glucocorticoid receptor (Homo sapiens) (UniProt P04150); assay: qHTS assay to identify small molecule antagonists of the glucocorticoid receptor (GR) signaling pathway (AID 720692; active means well fitted inhibition curve with a large enough effect in the signal ratio in the repeat runs, not every such curve was filed as active; the % refers to the signal ratio; further: potency means the concentration at half of the fitted maximal effect)
Summary of the method: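 In a 1536-well cell format, compounds were added 4 h after seeding GR-bla HeLa cells, together with dexamethasone at 5 nM final; reporter activity was measured by FRET-substrate fluorescence following 18 h at 37 C.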

[10] = qHTS assay for identifying genotoxic compounds that show differential cytotoxicity against isogenic chicken DT40 cell lines with known DNA damage response pathways - wild type cell line (AID 743012); further: nearly all actives have a fitted effect of over 60% in size; further: potency means the concentration at half of the fitted maximal effect
Summary of the method: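 Viability of DNA repair-proficient chicken DT40 cells was assessed by CellTiter-Glo luminescence following 40 h compound exposure at 37 C/5% CO2.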

[11] = qHTS assay for identifying genotoxic compounds that show differential cytotoxicity against isogenic chicken DT40 cell lines with known DNA damage response pathways - Rev3 mutant cell line (AID 743014); further: nearly all actives have a fitted effect of over 55% in size; further: potency means the concentration at half of the fitted maximal effect
[12] = qHTS assay for identifying genotoxic compounds that show differential cytotoxicity against isogenic chicken DT40 cell lines with known DNA damage response pathways - Rad54/Ku70 mutant cell line (AID 743015); further: nearly all actives have a fitted effect of over 60% in size; further: potency means the concentration at half of the fitted maximal effect
[13] = qHTS assay to identify small molecule antagonists of the androgen receptor (AR) signaling pathway - cell viability counter screen (AID 743033; further: nearly all actives have a fitted effect of over 45% in size; further: potency means the concentration at half of the fitted maximal effect)
[14] = qHTS assay to identify small molecule antagonists of the androgen receptor (AR) signaling pathway using the MDA cell line - cell viability counter screen (AID 743041; further: nearly all actives have a fitted effect of over 45% in size)
Summary of the method: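 qHTS viability read-out; MDA-kb2 AR-luc; R1881-stimulated; 16 h exposure at 37C, 0% CO2; CellTiter-Fluor, 30 min; fluorescence intensity.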

[15] = qHTS assay to identify small molecule antagonists of the thyroid receptor (TR) signaling pathway - cell viability counter screen (AID 743064); further: nearly all actives have a fitted effect of over 50% in size; further: potency means the concentration at half of the fitted maximal effect
Summary of the method: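 Compounds were tested on GH3.TRE-Luc cells in the presence of T3 at 1 nM final. Following 23.5 h at 37 °C, cell viability was quantified by CellTiter-Fluor.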

[16] = qHTS assay to identify small molecule antagonists of the glucocorticoid receptor (GR) signaling pathway - cell viability counter screen (AID 720693); further: nearly all actives have a fitted effect of over 55% in size; further: potency means the concentration at half of the fitted maximal effect
[17] = target: Androgen receptor (Homo sapiens) (UniProt P10275); assay: qHTS assay to identify small molecule agonists of the androgen receptor (AR) signaling pathway using the MDA cell line (AID 743040; further: nearly all actives have a fitted effect of over 20% in size)
Summary of the method: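 Agonist activity is measured as luciferase luminescence in human MDA-kb2 cells whose MMTV reporter responds to both AR and GR. Compounds in DMSO incubate 16 h at 37C, 0% CO2, and ONE-Glo is read after 30 min.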

[18] = target: Androgen receptor (Homo sapiens) (UniProt P10275); assay: qHTS assay to identify small molecule antagonists of the androgen receptor (AR) signaling pathway using the MDA cell line (AID 743042; further: nearly all actives have a fitted effect of over 55% in size)
Summary of the method: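 MDA-kb2 cells (human breast carcinoma, stably carrying an MMTV-luciferase reporter responsive to AR and GR) were plated at 3,000 cells/well and preincubated 5 hr at 37C, then given compound plus R1881 agonist for 16 h. ONE-Glo luminescence was read.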

[19] = qHTS assay to test for compound auto fluorescence at 460 nm (blue) in HEK293 cell free culture (AID 720681)
Summary of the method: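 Test compounds were pinned into cell-free culture medium (DMEM with 10% FBS) and fluorescence was read directly at Ex/Em 405/460 nm. Signals were expressed as fluorescence equivalents of triamterene, with DMSO vehicle as control.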

[20] = target: Androgen receptor (Homo sapiens) (UniProt P10275); assay: qHTS assay to identify small molecule antagonists of the androgen receptor (AR) signaling pathway (AID 743035; active means well fitted inhibition curve with a large enough effect in the signal ratio in the repeat runs, not every such curve was filed as active; the % refers to the signal ratio)
Summary of the method: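 Reporter HEK293 cells were exposed to compounds and R1881 overnight (16 h, 37C); beta-lactamase activity was then quantified by FRET fluorescence.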
On the % scale 0 is the no-effect control and ±100 the full control effect.

Sequence of Glucocorticoid receptor (Homo sapiens) (P04150 whole entry, looked up): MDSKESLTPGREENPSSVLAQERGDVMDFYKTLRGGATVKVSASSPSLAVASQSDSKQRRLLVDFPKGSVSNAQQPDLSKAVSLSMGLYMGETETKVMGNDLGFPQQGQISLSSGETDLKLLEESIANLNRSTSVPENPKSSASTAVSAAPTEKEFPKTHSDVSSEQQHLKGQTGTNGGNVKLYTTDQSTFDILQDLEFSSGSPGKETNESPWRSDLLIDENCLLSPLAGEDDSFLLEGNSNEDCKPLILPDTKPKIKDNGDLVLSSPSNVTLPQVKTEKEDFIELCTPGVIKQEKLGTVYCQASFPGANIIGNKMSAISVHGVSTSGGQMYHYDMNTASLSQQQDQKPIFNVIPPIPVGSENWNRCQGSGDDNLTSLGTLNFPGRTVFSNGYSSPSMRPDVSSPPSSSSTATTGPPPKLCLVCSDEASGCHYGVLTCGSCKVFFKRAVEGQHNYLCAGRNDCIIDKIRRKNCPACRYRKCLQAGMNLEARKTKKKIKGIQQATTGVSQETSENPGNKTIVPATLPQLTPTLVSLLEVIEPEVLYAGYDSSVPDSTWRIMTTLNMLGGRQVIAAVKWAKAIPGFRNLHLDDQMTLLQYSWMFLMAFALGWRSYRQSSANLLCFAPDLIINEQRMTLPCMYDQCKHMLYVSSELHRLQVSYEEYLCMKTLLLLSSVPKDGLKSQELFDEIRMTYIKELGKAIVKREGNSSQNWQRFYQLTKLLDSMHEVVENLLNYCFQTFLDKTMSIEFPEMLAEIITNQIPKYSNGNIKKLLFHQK
Sequence of Androgen receptor (Homo sapiens) (P10275 whole entry, looked up): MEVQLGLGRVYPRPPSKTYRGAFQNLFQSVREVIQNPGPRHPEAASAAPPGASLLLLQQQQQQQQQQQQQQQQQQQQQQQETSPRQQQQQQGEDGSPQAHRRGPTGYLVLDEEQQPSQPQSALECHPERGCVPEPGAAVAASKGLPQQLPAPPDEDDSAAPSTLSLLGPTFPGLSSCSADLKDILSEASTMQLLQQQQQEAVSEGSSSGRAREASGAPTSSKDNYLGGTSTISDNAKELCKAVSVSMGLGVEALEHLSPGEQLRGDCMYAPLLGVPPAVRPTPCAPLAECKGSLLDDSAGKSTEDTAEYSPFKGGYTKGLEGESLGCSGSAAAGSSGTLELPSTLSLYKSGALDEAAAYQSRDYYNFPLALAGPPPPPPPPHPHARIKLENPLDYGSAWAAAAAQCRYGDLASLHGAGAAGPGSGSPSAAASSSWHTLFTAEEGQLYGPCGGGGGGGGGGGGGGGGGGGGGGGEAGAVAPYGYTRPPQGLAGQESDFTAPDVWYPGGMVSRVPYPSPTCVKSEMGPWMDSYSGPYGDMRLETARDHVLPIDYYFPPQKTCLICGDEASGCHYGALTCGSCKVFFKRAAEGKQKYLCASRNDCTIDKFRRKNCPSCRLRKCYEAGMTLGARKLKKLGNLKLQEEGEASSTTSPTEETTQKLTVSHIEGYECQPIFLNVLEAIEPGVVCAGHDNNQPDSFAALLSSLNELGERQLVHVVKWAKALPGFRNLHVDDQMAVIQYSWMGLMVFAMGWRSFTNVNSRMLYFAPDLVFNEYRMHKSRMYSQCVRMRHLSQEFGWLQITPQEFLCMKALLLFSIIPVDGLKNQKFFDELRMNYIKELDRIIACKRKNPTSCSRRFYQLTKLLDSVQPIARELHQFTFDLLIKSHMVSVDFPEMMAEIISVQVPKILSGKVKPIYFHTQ

O=C(O)CCCCCCNC1c2ccccc2CCc2ccccc21
inactive: outcome [1] | outcome [2] | outcome [3] | outcome [4] | Potency [5] | Potency [6] | Potency [7] | Potency [8] | Potency [9] | Potency [10] | Potency [11] | Potency [12] | Potency [13] | Potency [14] | Potency [15]

COC(=O)c1cc(Oc2ccc(Cl)cc2Cl)ccc1[N+](=O)[O-]
inactive: outcome [1] | outcome [2] | outcome [3] | outcome [4] | Potency [5] | Potency [6] | Potency [7] | Potency [8] | Potency [9] | Potency [16] | Potency [13] | Potency [14]
active: Potency [10] 9.69 µM | Potency [11] 12.2 µM

Clc1c(Cl)c(Cl)c(Cl)c(Cl)c1Cl
inactive: fluorescence, % of fluorescein [1] 0.081% [at 3.72 µM] | activity change [2] 0.0009% [at 3.72 µM] | fluorescence, % of fluorescent control [5] 0.0528% [at 3.72 µM] | fluorescence, % of fluorescein control [6] -0.0548% [at 3.72 µM] | fluorescence, % of fluorescent control [7] -0.0163% [at 3.72 µM] | activation [8] -0.383% [at 6.9 µM] | activity change, negative = inhibition [9] -10.3% [at 7.04 µM] | viability change, negative = cytotoxic [16] -7.19% [at 7.04 µM] | activity, negative = cytotoxicity [11] 6.09% [at 8.53 µM] | activity change, negative = cytotoxicity [13] 3.9% [at 7.04 µM] | viability change, negative = cytotoxic [14] -2.06% [at 8.47 µM] | activity change, negative = cytotoxic [15] -0.947% [at 8.44 µM]

O=[N+]([O-])C(Br)Br
inactive: outcome [1] | outcome [2] | outcome [3] | outcome [4] | Potency [5] | Potency [6] | Potency [7] | Potency [8] | Potency [9] | Potency [16] | Potency [13] | outcome [17] | Potency [14] | Potency [18] | Potency [15]

COP(=S)(OC)Oc1ccc([N+](=O)[O-])c(C)c1
inactive: outcome [1] | outcome [2] | outcome [3] | outcome [4] | Potency [5] | Potency [6] | Potency [7] | Potency [8] | Potency [16] | Potency [12] | Potency [13] | Potency [14] | Potency [15]

CCO/N=C(\CC)C1=C(O)CC(c2c(C)cc(C)cc2C)CC1=O (centres undefined)
inactive: outcome [1] | outcome [2] | outcome [3] | outcome [4] | Potency [5] | Potency [6] | Potency [7] | Potency [8] | Potency [9] | Potency [16] | outcome [17] | Potency [14]
active: Potency [10] 48.5 µM | Potency [11] 51.4 µM

O=[N+]([O-])c1ccc(Cl)c(Cl)c1Cl
inactive: outcome [1] | outcome [2] | outcome [3] | outcome [4] | Potency [5] | Potency [6] | Potency [7] | Potency [16] | Potency [11] | Potency [12] | Potency [13] | Potency [14] | Potency [15]

CC(Cc1ccc(OCC(=O)O)cc1)NCC(O)c1csc(C(F)(F)F)n1 (centres undefined)
inactive: Potency [19] | outcome [2] | outcome [3] | outcome [4] | Potency [5] | Potency [6] | Potency [7] | Potency [8] | Potency [9] | Potency [16] | Potency [10] | Potency [11] | Potency [13] | Potency [14] | Potency [15]

O=NN(CCO)CCO
inactive: Potency [19] | outcome [2] | outcome [3] | outcome [4] | Potency [5] | Potency [6] | Potency [7] | Potency [8] | Potency [9] | Potency [16] | Potency [10] | Potency [11] | Potency [12] | Potency [13] | Potency [20] | outcome [17] | Potency [14] | Potency [18] | Potency [15]

[O-][Cl+3]([O-])([O-])O
inactive: outcome [1] | outcome [2] | outcome [3] | Potency [5] | Potency [6] | Potency [7] | Potency [16] | Potency [10] | Potency [11] | Potency [12] | Potency [13] | Potency [14] | Potency [15]

CC(=O)[O-].CC(=O)[O-].CC(=O)[O-].[Cr+3]
active: Potency [11] 60.9 µM | Potency [12] 19.3 µM | Potency [15] 54.3 µM
inactive: outcome [1] | outcome [2] | outcome [3] | outcome [4] | Potency [5] | Potency [6] | Potency [7] | Potency [16] | Potency [13] | Potency [14]

Brc1ccc(Oc2ccc(Br)cc2Br)c(Br)c1
inactive: outcome [1] | outcome [2] | outcome [3] | outcome [4] | Potency [5] | Potency [6] | Potency [7] | Potency [16] | Potency [10] | Potency [11] | Potency [13] | Potency [14]

Clc1ccc(C(c2ccc(Cl)cc2)C(Cl)Cl)cc1
active: Potency [9] 24.9 µM | Potency [10] 39.2 µM and 19.3 µM | Potency [11] 17.5 µM and 3.86 µM | Potency [12] 27.8 µM and 10.9 µM | Potency [15] 24.7 µM and 68.6 µM
inactive: outcome [1] | outcome [2] | outcome [3] | Potency [5] | Potency [6] | Potency [7] | Potency [8] | Potency [13] | Potency [14]

CCOP(=O)(Sc1ccccc1)Sc1ccccc1
active: Potency [10] 24.3 µM
inactive: Potency [19] | outcome [2] | outcome [3] | outcome [4] | Potency [5] | Potency [6] | Potency [7] | Potency [8] | Potency [9] | Potency [16] | Potency [11] | Potency [13] | Potency [14] | Potency [15]

O=C(NC(=O)c1c(F)cccc1F)Nc1ccc(Oc2ccc(C(F)(F)F)cc2Cl)cc1F
active: Potency [10] 4.33 µM | Potency [11] 21.7 µM | Potency [12] 3.86 µM | Potency [15] 43.3 µM
inactive: outcome [1] | outcome [2] | outcome [3] | outcome [4] | Potency [5] | Potency [6] | Potency [7] | Potency [16]

C[C@]12C/C(=C/O)C(=O)C[C@@H]1CC[C@@H]1[C@@H]2CC[C@@]2(C)[C@H]1CC[C@]2(C)O
active: Potency [16] 49.4 µM | Potency [10] 29.8 µM | Potency [11] 49 µM | Potency [12] 13.3 µM and 15.5 µM
inactive and 61.7 µM (active): Potency [15]
inactive: outcome [1] | outcome [2] | outcome [3] | outcome [4] | Potency [5] | Potency [6] | Potency [7] | Potency [8] | Potency [14]
inactive and 44.1 µM (active): Potency [13]
